# Reference: PubChem BioAssay (Tox21)
# Records with an inconclusive call do not appear. Some structures have more than one record in an assay (separate samples or runs), and their calls can disagree. Active and inactive are the calls of the source. Calls follow the shape of the dose curve; as a rule, active = well fitted curve in the direction sought with a large enough effect in the repeat runs; inconclusive = weak or mixed curves; inactive = no such curve, though single readings can be large; an effect the other way counts as inactive or inconclusive.
# Molecular target: Nuclear receptor subfamily 1 group I member 2 (Homo sapiens) (UniProt O75469)
# Test: CYP3A4 induction through human pregnane X receptor (PXR) by small molecules, qHTS assay (AID 1346984); also: nearly all actives have a fitted effect of over 40% in size
# Settings: DPX-2 HepG2 PXR, CYP3A4-luciferin luminescence, 24 h; series mostly up to 46.1 µM; activation: at the top concentration
# Procedure, shortened: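 Luminescence readout: luciferase signal after One-Glo (30 min, room temperature), following 3 h at 37C with 3uM final Luciferin-IPA P450 substrate. Cells were DPX-2 (HepG2, PXR/CYP3A4-luc co-transfected) dosed for 24 h.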
# % is scaled to controls: 0 for no effect and ±100 for the full control effect.
row,Compound,activation
1,Cc1ccc(C(C)C)cc2c(C)ccc1-2,26.1% (inactive)
2,O[C@@H]([C@H](O)[C@H](O)CBr)[C@H](O)CBr,-6.79% (inactive)
3,CC(C)Cn1cnc2c(N)nc3ccccc3c21,2.01% (inactive)
4,Cc1c(F)c(N2CCNC(C)C2)cc2c1c(=O)c(C(=O)O)cn2C1CC1 (stereo not given),-0.0569% (inactive)
5,Nc1nc(N)nc(-c2cc(Cl)ccc2Cl)n1,-5.77% (inactive)
6,Cc1c(C)c2c(c(C)c1OC(=O)c1cccnc1)CC[C@@](C)(CCC[C@H](C)CCC[C@H](C)CCCC(C)C)O2,21.9% (inactive)
7,O=C(O)c1cc(-c2ccc(F)cc2F)ccc1O,5.35% [at 20.6 µM] (inactive)

# Molecular target: Nuclear receptor subfamily 1 group I member 2 (Homo sapiens) (UniProt O75469)
# Test: Human pregnane X receptor (PXR) activation by small molecules, qHTS assay (AID 1346985); also: nearly all actives have a fitted effect of over 40% in size; also: potency is read from the fitted curve at half-maximal effect
# Settings: DPX-2 HepG2 CYP3A4-luciferase, 24 h; series mostly up to 38.3 µM; activation: at the top concentration
# Procedure, shortened: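 DPX-2 cells (HepG2 co-transfected with a PXR response element and a CYP3A4-promoter luciferase construct) were seeded at 2,000 per well, rested 5 hr at 37C, then exposed to DMSO-dissolved compounds for 24 hr. Activation was read as luciferase luminescence.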
Compound,Potency,activation
Cc1ccc(C(C)C)cc2c(C)ccc1-2,22.4 µM (active),
CC(C)NC[C@@H](O)COc1ccc(CC(N)=O)cc1,,-4.28% (inactive)
O[C@@H]([C@H](O)[C@H](O)CBr)[C@H](O)CBr,,6.02% (inactive)
Cc1c(F)c(N2CCNC(C)C2)cc2c1c(=O)c(C(=O)O)cn2C1CC1 (stereo not given),,2% (inactive)
Nc1nc(N)nc(-c2cc(Cl)ccc2Cl)n1,,21.1% (inactive)
Cc1c(C)c2c(c(C)c1OC(=O)c1cccnc1)CC[C@@](C)(CCC[C@H](C)CCC[C@H](C)CCCC(C)C)O2,,-3.69% (inactive)
O=C(O)c1cc(-c2ccc(F)cc2F)ccc1O,,-8.21% [at 17.1 µM] (inactive)

# Molecular target: Cytochrome P450 2D6 (Homo sapiens) (UniProt P10635)
# Sequence (P10635 whole entry, looked up): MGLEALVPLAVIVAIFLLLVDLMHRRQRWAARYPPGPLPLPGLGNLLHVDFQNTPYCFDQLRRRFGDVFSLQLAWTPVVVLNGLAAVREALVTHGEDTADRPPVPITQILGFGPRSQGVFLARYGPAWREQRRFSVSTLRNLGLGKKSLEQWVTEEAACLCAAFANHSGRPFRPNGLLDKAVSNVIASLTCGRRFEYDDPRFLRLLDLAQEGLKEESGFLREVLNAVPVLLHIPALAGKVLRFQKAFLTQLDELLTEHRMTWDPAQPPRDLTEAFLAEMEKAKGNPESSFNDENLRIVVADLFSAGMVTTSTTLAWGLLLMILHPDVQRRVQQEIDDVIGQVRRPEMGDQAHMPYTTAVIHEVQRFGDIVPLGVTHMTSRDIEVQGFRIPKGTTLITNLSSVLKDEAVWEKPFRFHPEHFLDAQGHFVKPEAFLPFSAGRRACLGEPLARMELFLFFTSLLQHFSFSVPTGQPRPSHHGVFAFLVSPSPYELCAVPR
# Test: Cytochrome P450 Family 2 Subfamily D Member 6 (CYP2D6) small molecule antagonists: luciferase reporter qHTS assay (AID 1671196); also: nearly all actives have a fitted effect of over 50% in size; also: potency is read from the fitted curve at half-maximal effect
# Settings: P450-Glo CYP2D6 enzyme assay, luciferin luminescence, 1 h; series mostly up to 115 µM; activity change, negative = inhibition: at the top concentration
# Procedure, shortened: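 Read-out is luminescence from luciferin formed by CYP2D6 turnover of a proluciferin substrate, recorded as relative luminescence units. Reactions ran 1 h at room temperature after NADPH regeneration solution was added.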
Compound,"activity change, negative = inhibition",Potency
Cc1ccc(C)cc1,-0.932% (inactive),
COC(=O)c1ccccc1C,-6.56% (inactive),
Cc1ccc(C(C)C)cc2c(C)ccc1-2,-8.94% [at 53 µM] (inactive),
CCc1ccc(Br)cc1,-1.81% (inactive),
COC(C)=O,-3.04% (inactive),
CC(C)CCOC(=O)/C=C/c1ccccc1,-2.47% (inactive),
Cc1cccc(C)c1NC(=O)c1ccc(N)cc1,1.2% [at 53 µM] (inactive),
O[C@@H]([C@H](O)[C@H](O)CBr)[C@H](O)CBr,-21.6% (inactive),
CC(C)CCCCCOC(=O)CCS,-11.6% (inactive),
CCCC[P+](C)(CCCC)CCCC,,203 nM (active)
O=C(/C=C/c1ccc(O)c(O)c1)O[C@@H](C(=O)O)[C@@H](OC(=O)/C=C/c1ccc(O)c(O)c1)C(=O)O,,31700 nM (active)
NC[C@H]1O[C@H](O[C@H]2[C@H](O[C@@H]3O[C@H](CO)[C@@H](O)[C@H]3O)C(O)[C@H](N)C[C@@H]2N)[C@H](N)[C@@H](O)[C@@H]1O (stereo not given in full),-0.538% [at 10.5 µM] (inactive),
Cc1c(C)c2c(c(C)c1O)CC[C@@](C)(CCC[C@H](C)CCC[C@H](C)CCCC(C)C)O2,-0.367% (inactive),
Cc1c(F)c(N2CCNC(C)C2)cc2c1c(=O)c(C(=O)O)cn2C1CC1 (stereo not given),-6.05% [at 53 µM] (inactive),
OC[C@@H](O)[C@@H](O)CO,-1.72% (inactive),
CCCCCc1ccc(Cl)cc1,-8.13% (inactive),
C=Cc1cccc(C)c1,,39.5 µM (active) and inactive
Nc1nc(N)nc(-c2cc(Cl)ccc2Cl)n1,-0.283% [at 53 µM] (inactive),
CCCCCC(C)OC(=O)COc1ccc(Cl)c2cccnc12 (stereo not given),-19.1% (inactive),
O=C1OC2(c3ccc(O)cc3Oc3cc(O)ccc32)c2ccc(N=C=S)cc21,-8.26% (inactive),
CCCCC(CC)COC(=O)CCCCC(=O)OCc1ccccc1 (stereo not given),-7.62% (inactive),
Cc1c(C)c2c(c(C)c1OC(=O)c1cccnc1)CC[C@@](C)(CCC[C@H](C)CCC[C@H](C)CCCC(C)C)O2,0.906% [at 53 µM] (inactive),
O=C(O)c1cc(-c2ccc(F)cc2F)ccc1O,-10.8% [at 53 µM] (inactive),
C=CCCC(=O)/C=C/C1C(C)=CCCC1(C)C (stereo not given),-16% (inactive),
CC/C=C\CCCCCO,-7.55% (inactive),
CC1(C)CC(O)CC(C)(C)N1,2.85% (inactive),
